In ChEMBL document CHEMBL3988442, “University of Dundee, Small-Polar-MMV Screening Library” (2021):
For part of these data: Potency and affinity values are given separately.

What was measured:
Design in all cases: scale not given: direction of the effect not stated beside the values
[1] = target: Protein translocase subunit SecA (Escherichia coli (strain K12)) (UniProt P10408); experiment: Assay to Identify E. coli SecA ATPase Inhibitors; assay type: functional; conditions: 30 µM
[2] = target: T1, Ubiquitin-activating enzyme e1, putative (Leishmania donovani (strain BPK282A1)) (UniProt E9BSI1); experiment: Leishmania donovani Ubiquitin Activating Enzyme (LdE1); assay type: functional; conditions: 30 µM
T1 sequence (whole entry): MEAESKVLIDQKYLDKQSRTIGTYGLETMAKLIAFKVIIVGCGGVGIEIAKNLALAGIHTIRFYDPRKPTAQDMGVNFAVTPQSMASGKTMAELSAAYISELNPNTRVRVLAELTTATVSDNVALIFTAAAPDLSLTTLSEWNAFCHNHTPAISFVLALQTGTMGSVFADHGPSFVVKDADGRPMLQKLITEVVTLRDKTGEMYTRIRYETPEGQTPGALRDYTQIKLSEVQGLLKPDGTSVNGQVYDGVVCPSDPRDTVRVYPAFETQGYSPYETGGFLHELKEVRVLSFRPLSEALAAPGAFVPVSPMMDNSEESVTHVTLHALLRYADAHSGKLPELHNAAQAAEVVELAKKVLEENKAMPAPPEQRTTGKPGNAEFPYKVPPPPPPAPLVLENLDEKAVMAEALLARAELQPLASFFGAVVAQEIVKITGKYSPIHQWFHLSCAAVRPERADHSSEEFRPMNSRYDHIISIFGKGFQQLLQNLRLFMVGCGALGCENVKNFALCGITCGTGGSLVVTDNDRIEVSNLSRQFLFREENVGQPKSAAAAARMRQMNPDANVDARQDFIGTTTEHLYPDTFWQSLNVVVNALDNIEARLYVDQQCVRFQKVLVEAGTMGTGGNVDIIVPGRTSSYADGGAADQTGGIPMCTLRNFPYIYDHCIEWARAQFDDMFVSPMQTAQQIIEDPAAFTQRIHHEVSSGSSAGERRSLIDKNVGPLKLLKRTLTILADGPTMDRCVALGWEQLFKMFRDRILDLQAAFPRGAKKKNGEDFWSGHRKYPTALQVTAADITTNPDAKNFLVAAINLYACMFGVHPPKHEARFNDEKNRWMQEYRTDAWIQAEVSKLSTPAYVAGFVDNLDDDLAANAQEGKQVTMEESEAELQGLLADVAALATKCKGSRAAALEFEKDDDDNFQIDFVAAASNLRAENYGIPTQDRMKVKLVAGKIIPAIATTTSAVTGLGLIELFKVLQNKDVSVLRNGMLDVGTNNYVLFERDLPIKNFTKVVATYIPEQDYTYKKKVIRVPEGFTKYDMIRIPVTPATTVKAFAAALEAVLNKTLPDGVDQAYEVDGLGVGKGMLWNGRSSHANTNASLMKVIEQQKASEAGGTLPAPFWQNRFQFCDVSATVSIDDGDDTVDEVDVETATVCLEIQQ

[3] = target: Sialic acid-binding Ig-like lectin 9 (Homo sapiens) (UniProt Q9Y336); experiment: Hs-Siglec9 ALPHAscreen SOP 20170721; conditions: 10 µM
Trypanosoma cruzi = experiment: Trypanosoma cruzi phosphomannomutase and mannose-1-phosphate guanylyltransferase assay; assay type: functional; conditions: 10 µM
[4] = target: T2, Arginase-2, mitochondrial (Homo sapiens) (UniProt P78540); experiment: in vitro enzyme assay to detect the production of urea directly proportional to the activity of Arginase II; assay type: functional; conditions: 33.3 µM; also: in the data most compounds retested in dose-response had high values
T2 sequence (whole entry): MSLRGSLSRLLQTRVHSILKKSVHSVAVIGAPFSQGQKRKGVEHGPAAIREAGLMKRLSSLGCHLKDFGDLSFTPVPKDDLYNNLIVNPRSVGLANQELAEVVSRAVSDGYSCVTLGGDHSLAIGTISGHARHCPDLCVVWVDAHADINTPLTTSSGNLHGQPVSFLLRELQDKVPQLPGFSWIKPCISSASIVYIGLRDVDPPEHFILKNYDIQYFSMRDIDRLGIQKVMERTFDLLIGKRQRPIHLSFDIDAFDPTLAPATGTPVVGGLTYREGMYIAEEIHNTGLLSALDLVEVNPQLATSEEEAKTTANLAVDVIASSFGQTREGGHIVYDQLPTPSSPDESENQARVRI

[5] = target: T3, Proteasome subunit beta (Trypanosoma cruzi) (UniProt O96673); experiment: Trypanosoma cruzi proteasome chymotrypsin-like activity (TcProtChymo) assay.; also: in the data most compounds retested in dose-response had high values; assay type: functional; conditions: 9.37 µM
T3 sequence (whole entry): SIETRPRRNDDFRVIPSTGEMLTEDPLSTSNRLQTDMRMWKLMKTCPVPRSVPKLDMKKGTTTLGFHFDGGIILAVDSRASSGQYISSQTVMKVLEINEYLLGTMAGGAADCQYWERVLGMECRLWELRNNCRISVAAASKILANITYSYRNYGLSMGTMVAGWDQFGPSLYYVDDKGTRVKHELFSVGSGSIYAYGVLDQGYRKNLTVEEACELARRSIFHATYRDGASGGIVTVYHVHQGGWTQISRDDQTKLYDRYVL

Homo sapiens = species on record: Homo sapiens; experiment: To identify inhibition of the IFN signalling (Jak-Stat) pathway via expression of an eGFP reporter gene under the control of an IFN-stimulated response element (ISRE) containing MxA promoter.; assay type: functional; conditions: 30 µM
[6] = target: T4, Tyrosyl-tRNA synthetase, putative (Trypanosoma cruzi (strain CL Brener)) (UniProt Q4DSP6); experiment: Trypanosoma cruzi tyrosyl tRNA synthetase (TcYRS) _High Tyrosine SOP; assay type: functional; conditions: 30 µM; also: in the data most compounds retested in dose-response had high values
T4 sequence (whole entry): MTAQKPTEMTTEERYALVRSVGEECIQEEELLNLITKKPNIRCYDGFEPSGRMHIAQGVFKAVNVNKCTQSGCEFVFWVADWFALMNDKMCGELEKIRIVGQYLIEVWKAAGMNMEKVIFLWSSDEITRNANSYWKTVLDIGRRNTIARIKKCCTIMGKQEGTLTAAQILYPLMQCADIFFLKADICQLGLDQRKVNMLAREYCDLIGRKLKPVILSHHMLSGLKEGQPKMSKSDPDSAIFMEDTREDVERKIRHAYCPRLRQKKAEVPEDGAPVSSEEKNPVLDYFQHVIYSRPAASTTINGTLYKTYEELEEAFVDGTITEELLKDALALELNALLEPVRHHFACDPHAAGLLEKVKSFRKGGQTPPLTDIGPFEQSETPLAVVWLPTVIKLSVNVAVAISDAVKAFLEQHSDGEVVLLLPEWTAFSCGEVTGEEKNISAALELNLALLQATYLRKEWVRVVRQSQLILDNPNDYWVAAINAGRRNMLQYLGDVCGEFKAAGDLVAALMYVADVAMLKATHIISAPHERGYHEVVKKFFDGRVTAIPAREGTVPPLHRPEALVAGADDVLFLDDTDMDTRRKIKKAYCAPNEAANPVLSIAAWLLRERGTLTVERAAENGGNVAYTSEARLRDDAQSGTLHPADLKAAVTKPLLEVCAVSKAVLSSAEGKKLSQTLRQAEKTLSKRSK

[7] = target: T4, Tyrosyl-tRNA synthetase, putative (Trypanosoma cruzi (strain CL Brener)); experiment: Trypanosoma cruzi tyrosyl tRNA synthetase (TcYRS) SOP; assay type: functional; conditions: 30 µM
[8] = target: Chromo domain-containing protein 1 (Saccharomyces cerevisiae (strain ATCC 204508 / S288c) (Baker's yeast)) (UniProt P32657); experiment: ScCHD-1 Enzyme Inhibition Assay; assay type: functional; conditions: 30 µM; also: in the data most compounds retested in dose-response had high values
Chromo domain-containing protein 1 (Saccharomyces cerevisiae (strain ATCC 204508 / S288c) (Baker's yeast)), sequence (P32657 whole entry, the tested form may be a part): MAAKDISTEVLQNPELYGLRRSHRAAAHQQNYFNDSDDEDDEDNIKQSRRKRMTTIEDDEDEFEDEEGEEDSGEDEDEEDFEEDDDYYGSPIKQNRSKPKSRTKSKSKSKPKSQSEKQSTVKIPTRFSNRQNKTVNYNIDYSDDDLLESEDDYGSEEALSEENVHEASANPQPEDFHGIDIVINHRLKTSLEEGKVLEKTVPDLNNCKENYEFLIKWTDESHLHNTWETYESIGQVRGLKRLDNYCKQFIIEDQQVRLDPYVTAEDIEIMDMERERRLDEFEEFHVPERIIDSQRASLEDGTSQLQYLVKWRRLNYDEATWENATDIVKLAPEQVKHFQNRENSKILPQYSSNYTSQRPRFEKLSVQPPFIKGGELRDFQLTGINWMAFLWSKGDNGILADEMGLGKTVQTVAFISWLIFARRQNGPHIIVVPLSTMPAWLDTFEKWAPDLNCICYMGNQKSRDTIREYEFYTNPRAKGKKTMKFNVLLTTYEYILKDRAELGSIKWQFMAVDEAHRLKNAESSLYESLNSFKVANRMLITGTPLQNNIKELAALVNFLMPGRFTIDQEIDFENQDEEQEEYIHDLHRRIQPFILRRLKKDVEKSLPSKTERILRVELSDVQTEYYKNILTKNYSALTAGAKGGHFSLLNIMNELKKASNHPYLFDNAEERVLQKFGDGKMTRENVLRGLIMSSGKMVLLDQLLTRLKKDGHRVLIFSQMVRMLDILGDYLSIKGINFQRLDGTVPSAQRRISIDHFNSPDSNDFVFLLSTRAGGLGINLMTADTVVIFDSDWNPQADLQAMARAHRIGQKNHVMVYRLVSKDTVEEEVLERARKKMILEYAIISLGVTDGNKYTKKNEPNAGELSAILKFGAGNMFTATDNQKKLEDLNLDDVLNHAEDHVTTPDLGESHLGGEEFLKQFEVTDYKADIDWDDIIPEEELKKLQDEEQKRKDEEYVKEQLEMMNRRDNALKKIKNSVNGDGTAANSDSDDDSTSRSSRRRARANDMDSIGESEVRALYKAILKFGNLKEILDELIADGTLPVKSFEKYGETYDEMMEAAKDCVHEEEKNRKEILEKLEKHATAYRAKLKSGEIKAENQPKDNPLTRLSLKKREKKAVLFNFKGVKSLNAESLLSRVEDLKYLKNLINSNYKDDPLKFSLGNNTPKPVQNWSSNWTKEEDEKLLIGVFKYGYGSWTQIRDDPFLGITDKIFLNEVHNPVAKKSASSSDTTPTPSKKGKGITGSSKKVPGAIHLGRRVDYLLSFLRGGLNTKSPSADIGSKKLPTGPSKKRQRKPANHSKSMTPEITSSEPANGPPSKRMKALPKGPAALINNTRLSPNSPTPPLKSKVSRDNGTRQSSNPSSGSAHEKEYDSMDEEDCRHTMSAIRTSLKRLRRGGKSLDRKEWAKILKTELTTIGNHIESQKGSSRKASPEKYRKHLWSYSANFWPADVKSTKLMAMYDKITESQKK

Protein translocase subunit SecA (Escherichia coli (strain K12)), sequence (P10408 whole entry): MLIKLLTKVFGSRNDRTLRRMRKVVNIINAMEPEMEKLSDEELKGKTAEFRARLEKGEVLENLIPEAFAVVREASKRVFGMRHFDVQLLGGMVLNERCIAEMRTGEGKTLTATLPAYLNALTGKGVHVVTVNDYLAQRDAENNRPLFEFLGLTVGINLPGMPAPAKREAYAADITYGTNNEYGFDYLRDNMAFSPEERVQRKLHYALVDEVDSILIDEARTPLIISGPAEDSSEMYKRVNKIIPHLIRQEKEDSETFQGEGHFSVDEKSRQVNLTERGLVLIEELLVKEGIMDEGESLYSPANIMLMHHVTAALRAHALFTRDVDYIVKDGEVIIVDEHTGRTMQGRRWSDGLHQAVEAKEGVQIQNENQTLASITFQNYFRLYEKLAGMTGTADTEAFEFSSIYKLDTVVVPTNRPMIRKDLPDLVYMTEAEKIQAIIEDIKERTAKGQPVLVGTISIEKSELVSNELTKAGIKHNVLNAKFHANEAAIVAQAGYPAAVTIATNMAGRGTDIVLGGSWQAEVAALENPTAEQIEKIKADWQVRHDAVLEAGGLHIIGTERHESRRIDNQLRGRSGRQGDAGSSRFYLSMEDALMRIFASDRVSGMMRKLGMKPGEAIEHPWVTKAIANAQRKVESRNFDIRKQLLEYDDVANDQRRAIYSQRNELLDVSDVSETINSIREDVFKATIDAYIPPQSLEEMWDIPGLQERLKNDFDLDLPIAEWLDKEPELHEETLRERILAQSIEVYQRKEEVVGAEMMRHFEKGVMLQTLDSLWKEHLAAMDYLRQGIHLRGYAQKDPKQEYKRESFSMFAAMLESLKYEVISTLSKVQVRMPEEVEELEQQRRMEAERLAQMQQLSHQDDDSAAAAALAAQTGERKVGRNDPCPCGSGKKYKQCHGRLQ
Sialic acid-binding Ig-like lectin 9 (Homo sapiens), sequence (Q9Y336 whole entry): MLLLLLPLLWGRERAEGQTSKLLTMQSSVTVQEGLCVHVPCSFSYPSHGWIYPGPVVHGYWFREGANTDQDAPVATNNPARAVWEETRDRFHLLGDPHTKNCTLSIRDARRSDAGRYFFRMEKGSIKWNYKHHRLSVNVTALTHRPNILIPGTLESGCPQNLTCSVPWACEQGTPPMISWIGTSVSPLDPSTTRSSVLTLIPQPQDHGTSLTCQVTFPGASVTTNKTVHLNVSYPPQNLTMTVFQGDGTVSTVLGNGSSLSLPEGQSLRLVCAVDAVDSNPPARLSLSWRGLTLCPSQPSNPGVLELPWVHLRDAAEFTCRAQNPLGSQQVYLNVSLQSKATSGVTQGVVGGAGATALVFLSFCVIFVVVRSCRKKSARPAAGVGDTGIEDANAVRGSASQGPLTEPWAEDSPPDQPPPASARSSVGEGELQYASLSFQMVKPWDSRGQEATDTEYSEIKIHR

| Compound | Percent Effect [1] | Percent Effect [2] | Percent Effect [3] | Percent Effect (Trypanosoma cruzi) | Percent Effect [4] | Percent Effect [5] | Percent Effect (Homo sapiens) | Percent Effect [6] | Percent Effect [7] | Percent Effect [8] |
| --- | --- | --- | --- | --- | --- | --- | --- | --- | --- | --- |
| CCS(=O)(=O)N1CCC2(CC1)CN(Cc1ccccn1)C(=O)CO2 | 2.67% | 1.3% | 1.21% | -0.487% | 1.62% | 3.44% | -2.87% | -1.58% | 0% | 2.48% |
| Cc1nccc(CN2CC[C@H](Oc3cccc(F)c3)[C@@](C)(O)C2)n1 | -2.64% | 14.7% | 6.31% | -0.197% | 3.1% | 0.657% | 2.7% | 7.41% | 15% | -17.3% |
| CCCc1n[nH]cc1C(=O)N1CCC(c2nccn2CCOC)CC1 | -7.31% | 16.2% | 21.9% | 8.44% | 20.6% | 7.19% | 11% | 5.85% | 12.2% | 20.9% |
| COCCc1noc(CN2CCCCC2Cn2nc(C)cc2C)n1 (stereo not given) | -2.9% | -2.6% | 13.8% | -1.68% | 2.25% | -3.51% | -5.82% | 0.98% | 7.06% | 9% |
| COCC(C)NC(=O)c1cc(Br)c2c(c1)OCCO2 (stereo not given) | -0.916% | 5.33% | 4.72% | -4.82% | 8.43% | 8.74% | 10.6% | -2.63% | 2.56% | -7.03% |
| NC[C@H]1CC[C@H](C(NC(=O)c2ccccn2)c2ccccn2)CC1 (stereo not given in full) | 0.0974% | 14.7% | 1.2% | -1.58% | 0.443% | 15.6% | 8.78% | 4.23% | 22.5% | -24.4% |
| CCNC(=O)[C@@H]1C[C@@H](NC(=O)c2cccnc2O)CN1Cc1ccsc1 | -5.31% | 16.2% | 11.3% | 3.59% | 17.1% | 19.2% | 2.29% | 6.92% | 21.9% | -4.37% |
| O=C(CN1CCCS1(=O)=O)NCCOc1ccc2c(c1)CCC2 | -6.62% | 2.56% | 4.23% | 3.66% | 5.74% | -10.2% | 6.45% | 1.44% | 6.02% | -2.78% |
| COc1ccc(-c2nc(CN3CCc4c(ncn4C)C3)cs2)cc1 | -0.999% | -12.8% | -13.6% | 3.66% | 0.41% | 13.4% | 18.6% | 18.7% | 22.9% | 4.88% |
| O=C(C1CCOC1)N1CCc2ncc(CNc3ccccn3)n2CC1 (stereo not given) | -0.228% | 1.3% | 8.26% | -0.682% | -1.62% | 6.8% | 4.98% | 3.68% | 5.13% | -14.8% |
| Cc1cc(C2CCCN(C(=O)c3c(C)nn4cccnc34)C2)n[nH]1 (stereo not given) | -3.7% | 8% | 6.1% | -2.21% | 0.444% | 6.7% | 9.89% | 2.63% | 5.13% | -4.49% |
| CCNc1cc2c(nn1)CCN(C(=O)c1cc3nc(C)ccc3o1)C2 | -8.41% | 13.3% | 11.1% | 9.04% | -0.887% | 20.4% | 6.54% | 5.79% | 15.4% | -6.95% |
| CCCn1ncc2c(C(=O)Nc3cnn(CC)c3C)cc(C3CC3)nc21 | 1.41% | 12% | -1.57% | 2.76% | 3.98% | 17.4% | 2.46% | 2.12% | 12.5% | -24.6% |
| Cc1ccc(-c2nc(CCNC(=O)NC3CCN(C)CC3)co2)cc1 | -4.38% | 8% | -2.04% | 1.81% | -4.88% | 12.3% | 9.37% | 3.68% | 5.13% | -12.9% |
| CC(=O)N1N=C(c2ccccc2)OC1C(=O)NCCc1cccc(Cl)c1 (stereo not given) | 4.91% | 6.67% | -6.99% | -2.56% | 2.65% | 8.05% | 8.59% | 0% | 10% | -24.5% |
| CCC1c2ccsc2CCN1C(=O)NCc1cc[nH]n1 (stereo not given) | -7.17% | 7.69% | -4.75% | -4.79% | 0% | 7.25% | 21.4% | 2.39% | 6.02% | -1.84% |
| O=C(CSC1CCc2ccccc2NC1=O)NCCc1ccco1 (stereo not given) | -1.93% | 18.9% | 2.64% | 3.98% | 11.5% | 18% | 16.5% | 3.72% | 17.1% | -0.493% |
| Cc1cnn(CC2CCCCN2C(=O)c2cc(Cl)c[nH]2)c1 (stereo not given) | -3.19% | 20.8% | 10.9% | 6.53% | -5.53% | 6.67% | 15.7% | 5.88% | 23.5% | -9.18% |
| CC(C)c1nc(C2CCCN2Cc2ccn(C)c(=O)c2)no1 (stereo not given) | -2.26% | 15.4% | 1.98% | -0.845% | 7.79% | 20.1% | 17.1% | 6.22% | 18.1% | -2.67% |
| Cc1noc(C(C)C)c1C(=O)NCCCN1CCCC1 | -2.44% | 26% | 0.986% | 1.12% | -3.48% | 12.1% | 8.55% | 7.84% | 30.6% | -13.2% |
| CC(NC(=O)CN(C)S(C)(=O)=O)c1nnc2n1CCCCC2 (stereo not given) | 1.95% | 13% | 1.1% | -4.48% | -15% | 17.2% | 26.4% | -0.98% | 4.71% | -8.79% |
| CNC(=O)CN1CCCC12CCN(C(=O)c1ccc(F)cc1)CC2 | -1.29% | 1.3% | -0.371% | -6.75% | 3.2% | 8.33% | 22.8% | -0.966% | -5% | -4.71% |
| Cc1cc(C)n(CC2CCCN2CCS(=O)(=O)c2ccccc2)n1 (stereo not given) | -0.665% | -7.69% | -1.27% | 0.845% | 9.43% | -2.47% | 18.7% | 1.44% | -1.21% | 1.56% |
| CNc1cc(C2CCCN2C(=O)c2ccc3oc(=O)n(C)c3c2)ccn1 (stereo not given) | -1.24% | 14.7% | 1.42% | -3.94% | -1.33% | 11.3% | -1.54% | 0% | 7.5% | -22.1% |
